Measured values as given in PubChem BioAssay (Tox21).
Calls of active or inactive are those of the source. The call rests on the fitted dose curve; in most records, active means well fitted curve in the direction sought with a large enough effect in the repeat runs; inconclusive means weak or mixed curves; inactive means flat fitted curve, though single readings scatter.

Test: qHTS assay to test for compound auto fluorescence at 590 nm (red) in HepG2 cells (AID 720674)
Details: HepG2 autofluorescence, red 540/590 nm, 1 h; series mostly up to 91.3 µM
From the text: U.S. Tox21 Program National Center for Advancing Translational Sciences [NCATS] NIH Chemical Genomics Center [NCGC] U.S. Environmental Protection Agency [EPA] National Institutes of Environmental Health Sciences [NIEHS] National Toxicology Program [NTP] U.S. Food and Drug Administration [FDA] Tox21 Assay Overview: Compound auto fluorescence often interferes with screening of the compound library against various biological targets and signaling pathways. Some of these compounds may have fluorophoric properties. Such properties may interfere with the assay outputs resulting in false positives and/or negatives. To decrease such complications and ensure the compound activities are relevant in terms of biological response, the Tox21 10K compound library was screened for auto fluorescence. From the fluorophores used as reporter signals in our screening assays, the auto fluorescence equivalencies of compounds against three fluorophores have been evaluated: Triamterene, Fluorescein and Rose Bengal sodium for blue, green and red fluorescence, respectively. The fluorescence intensities were measured using Excitation/Emission wavelengths at 405/460nm, 485/535nm and 540/590nm for blue, green and red labels, respectively. This assay includes the red fluorescence data.
Tox21 Assay Protocol Summary: 2,000 HepG2 cells in 5 uL of culture medium (MEM containing 10% FBS) per well were dispensed into black wall/clear bottom 1536-well plates using a Multidrop Combi Dispenser (ThermoFisher Scientific, Waltham, MA). The assay plates were incubated overnight at 37 C to allow cell attachment to the well bottom, followed by the transfer of 23 nL compound or DMSO vehicle by a pintool work station (Kalypsys , San Diego, CA). After the assay plates were incubated for 1 hr at 37 C and 5% CO2, fluorescence intensities in the assay plates were measured by an Envision (PerkinElmer, Shelton, CT) plate reader using three labels for measuring blue, green and red fluorescence at […] 460, 535 and 590 nm respectively.

Compound	outcome
N[C@@H](Cc1c[nH]c2ccc(O)cc12)C(=O)O	inactive
Cn1cnc2c1c(=O)[nH]c(=O)n2C	inactive
C=C(C)OC(C)=O	inactive
O=C(O)Cc1cccc2ccccc12	inactive
COCCOCCOC	inactive
COC1=CC(=O)C[C@@H](C)[C@]12Oc1c(Cl)c(OC)cc(OC)c1C2=O	inactive
OCCCc1ccccc1	inactive
O=c1cc[nH]c(=O)[nH]1	inactive
CC(=O)c1ccc(S(=O)(=O)NC(=O)NC2CCCCC2)cc1	inactive
CC(=O)CCC(C)C	inactive
CC(O)COc1ccccc1 (stereo not given)	inactive
CC(=O)Oc1ccccc1C(=O)O	inactive
OC[C@@H](O)[C@@H](O)[C@H](O)[C@H](O)CO	inactive
COc1ccccc1O	inactive
O=[N+]([O-])c1ccc(O)cc1	inactive
C#C[C@]1(O)CC[C@H]2[C@@H]3CCc4cc(O)ccc4[C@H]3CC[C@@]21C	inactive
CC1(C)O[C@@H]2[C@@H](CO[C@@]3(COS(N)(=O)=O)OC(C)(C)O[C@@H]23)O1	inactive
COCC(C)N (stereo not given)	inactive
CCCCCCCC(=O)OCC(O)CO (stereo not given)	inactive
NC(=O)c1ccc([N+](=O)[O-])cc1Cl	inactive

Compound	outcome
CC(C)=CCC/C(C)=C/CO	inactive
CCn1cc(C(=O)O)c(=O)c2ccc(C)nc21	inactive
CC1=NN(c2ccccc2)C(=O)C1	inactive
C[C@]12C[C@H](O)[C@H]3[C@@H](CCC4=CC(=O)CC[C@@]43C)[C@@H]1CC[C@@H]2C(=O)CO	inactive
CCCCCCCCOc1ccc(C(=O)c2ccccc2)c(O)c1	inactive
CCN(CC)CCOC(=O)c1ccc(N)cc1	inactive
CC1=C(/C=C/C(C)=C/C=C/C(C)=C/C(=O)O)C(C)(C)CCC1	inactive
COc1ccccc1NC(=O)CC(C)=O	inactive
COc1cc2c(c(OC)c1OC)-c1ccc(OC)c(=O)cc1[C@@H](NC(C)=O)CC2	inactive
CCCCCCCCCCCCCCCCCC(=O)OCC(O)CO (stereo not given)	inactive
CC(C)(C)NCC(O)c1ccc(O)c(CO)c1 (stereo not given)	inactive
NC(=O)N/N=C/c1ccc([N+](=O)[O-])o1	inactive
CC(C)Cc1ccc(C(C)C(=O)O)cc1 (stereo not given)	inactive
COc1cc(C=O)ccc1O	inactive
O=C(O)CCCCC1CCSS1 (stereo not given)	inactive
CCCCCCCCCCCCCC(=O)OC(C)C	inactive
COC(=O)c1ccc(C=O)cc1	inactive
CCOC(=O)C(C)(C)Oc1ccc(Cl)cc1	inactive
NC(=O)NO	inactive
CC(C)CC(C)CC(O)CC(C)C (stereo not given)	inactive
